In PubChem BioAssay (Tox21):
Values joined by “and” are separate entries in the source; they are usually repeats but may differ in a detail not shown here. Equal values may be shown once. Records with an inconclusive call do not appear. A call without a number means that no potency is given here. The source holds several records for some structures; these can differ, active in one and inactive in another. Active and inactive are the calls of the source. Unless noted, calls come from the whole dose curve; as a rule, active = well fitted curve in the direction sought with a large enough effect in the repeat runs; inconclusive = weak or mixed curves; inactive = no such curve, though single readings can be large; an effect the other way counts as inactive or inconclusive.

Tests used:
[1] = target: Acetylcholinesterase (Homo sapiens) (UniProt P22303); assay: Acetylcholinesterase (AChE) small molecule antagonists: enzyme-based qHTS assay (AID 1347397; calls by dose curve; note: nearly all actives have a fitted effect of over 55% in size; note: potency is the fitted concentration of half-maximal effect); conditions: Potency: AChE enzyme activity inhibition; outcome: AChE enzyme activity inhibition
In short: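 rhAChE 50 mU/mL (dispensed) + cpd or DMSO, 30 min RT; add DTNB/acetylthiocholine cocktail, 10 min RT; colorimetric thiocholine readout. qHTS, 1536-well format.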

[2] = target: Acetylcholinesterase (Homo sapiens) (UniProt P22303); assay: Acetylcholinesterase (AChE) small molecule antagonists: fluorescence cell-based qHTS assay (AID 1347398; calls by dose curve; note: nearly all actives have a fitted effect of over 50% in size; note: potency is the fitted concentration of half-maximal effect); conditions: Potency: AChE activity; outcome: AChE activity
In short: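 Read-out is Thiolite Green fluorescence at Ex/Em = 490/520 nm, formed by reaction with thiocholine released when cellular AChE in SH-SY5Y cells hydrolyzes acetylthiocholine. Compounds were preincubated 30 min at 37 C before substrate.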

[3] = target: Acetylcholinesterase (Homo sapiens) (UniProt P22303); assay: Acetylcholinesterase (AChE) small molecule antagonists: enzyme-based qHTS assay with human liver microsomes (AID 1347399; calls by dose curve; note: nearly all actives have a fitted effect of over 60% in size); conditions: Potency: qHTS inhibition; outcome: qHTS inhibition
In short: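 Recombinant human AChE (50 mU/mL in the enzyme mix) and human liver microsomes (0.25 mg/mL final) were preincubated with compound and NADPH (0.25 mg/mL final) for 30 min at 37 C. Acetylthiocholine/DTNB was then added; thiocholine was read colorimetrically after 10 min at room temperature.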

[4] = target: Cytochrome P450 2D6 (Homo sapiens) (UniProt P10635); assay: Cytochrome P450 Family 2 Subfamily D Member 6 (CYP2D6) small molecule antagonists: luciferase reporter qHTS assay (AID 1671196); note: nearly all actives have a fitted effect of over 50% in size; note: potency is the fitted concentration of half-maximal effect
In short: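 Inhibition of CYP2D6 was gauged by loss of luminescence, since light produced tracks the luciferin generated from a proluciferin substrate. A 10 min room-temperature preincubation preceded 1 h NADPH-supported turnover.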

[5] = target: Cytochrome P450 2C19 (Homo sapiens) (UniProt P33261); assay: Cytochrome P450 Family 2 Subfamily C Member 19 (CYP2C19) small molecule antagonists: luciferase reporter qHTS assay (AID 1671197); note: nearly all actives have a fitted effect of over 65% in size; note: potency is the fitted concentration of half-maximal effect
In short: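 Luminescent readout of CYP2C19 activity: luciferin product detected 20 min after adding detection reagent. Before that, compound and enzyme-substrate mix preincubated 10 min at room temperature; NADPH-regenerating system started a 1 h, 37C reaction. Ketoconazole as positive control.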

[6] = target: Cytochrome P450 2C9 (Homo sapiens) (UniProt P11712); assay: Cytochrome P450 Family 2 Subfamily C Member 9 (CYP2C9) small molecule antagonists: luciferase reporter qHTS assay (AID 1671198); note: nearly all actives have a fitted effect of over 50% in size; note: potency is the fitted concentration of half-maximal effect
In short: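 Enzyme-substrate mix preincubated with compound 10 min at room temperature; reaction started with NADPH regeneration solution, 1 h 37C. Luminescent luciferin product read after 20 min detection reagent.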

[7] = target: Cytochrome P450 1A2 (Homo sapiens) (UniProt P05177); assay: Cytochrome P450 Family 1 Subfamily A Member 2 (CYP1A2) small molecule antagonists: luciferase reporter qHTS assay (AID 1671199); note: nearly all actives have a fitted effect of over 50% in size; note: potency is the fitted concentration of half-maximal effect
In short: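 Signal from luciferin formed by CYP1A2 from a proluciferin substrate is read as luminescence, expressed in relative luminescence units. Compounds sit with enzyme 10 min, NADPH-driven reaction runs 1 h, all at room temperature.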

[8] = target: Voltage-gated inwardly rectifying potassium channel KCNH2 (Homo sapiens) (UniProt Q12809); assay: Human Ether-a-go-go-Related Gene (hERG) channel small molecule antagonists: fluorescence cell-based qHTS assay (AID 1671200); note: nearly all actives have a fitted effect of over 50% in size; note: potency is the fitted concentration of half-maximal effect
In short: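 U2OS cells expressing the channel were plated at 1000 cells/well, incubated overnight at 37 C, then loaded with FluxOR II thallium-sensitive dye for 1 h at room temperature in the dark, with a further 10 min at room temperature before stimulation.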

[9] = target: Cytochrome P450 3A4 (Homo sapiens) (UniProt P08684); assay: Cytochrome P450 Family 3 Subfamily A Member 4 (CYP3A4) small molecule antagonists: luciferase reporter qHTS assay (AID 1671201); note: nearly all actives have a fitted effect of over 50% in size; note: potency is the fitted concentration of half-maximal effect
In short: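 P450-Glo CYP3A4 system with proluciferin substrate; compounds preincubated 10 min RT with enzyme-substrate mix, then NADPH regeneration added for 1 h RT. Detection reagent 20 min, luminescence read as relative luminescence units.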

Voltage-gated inwardly rectifying potassium channel KCNH2 (Homo sapiens), sequence (Q12809 whole entry, looked up): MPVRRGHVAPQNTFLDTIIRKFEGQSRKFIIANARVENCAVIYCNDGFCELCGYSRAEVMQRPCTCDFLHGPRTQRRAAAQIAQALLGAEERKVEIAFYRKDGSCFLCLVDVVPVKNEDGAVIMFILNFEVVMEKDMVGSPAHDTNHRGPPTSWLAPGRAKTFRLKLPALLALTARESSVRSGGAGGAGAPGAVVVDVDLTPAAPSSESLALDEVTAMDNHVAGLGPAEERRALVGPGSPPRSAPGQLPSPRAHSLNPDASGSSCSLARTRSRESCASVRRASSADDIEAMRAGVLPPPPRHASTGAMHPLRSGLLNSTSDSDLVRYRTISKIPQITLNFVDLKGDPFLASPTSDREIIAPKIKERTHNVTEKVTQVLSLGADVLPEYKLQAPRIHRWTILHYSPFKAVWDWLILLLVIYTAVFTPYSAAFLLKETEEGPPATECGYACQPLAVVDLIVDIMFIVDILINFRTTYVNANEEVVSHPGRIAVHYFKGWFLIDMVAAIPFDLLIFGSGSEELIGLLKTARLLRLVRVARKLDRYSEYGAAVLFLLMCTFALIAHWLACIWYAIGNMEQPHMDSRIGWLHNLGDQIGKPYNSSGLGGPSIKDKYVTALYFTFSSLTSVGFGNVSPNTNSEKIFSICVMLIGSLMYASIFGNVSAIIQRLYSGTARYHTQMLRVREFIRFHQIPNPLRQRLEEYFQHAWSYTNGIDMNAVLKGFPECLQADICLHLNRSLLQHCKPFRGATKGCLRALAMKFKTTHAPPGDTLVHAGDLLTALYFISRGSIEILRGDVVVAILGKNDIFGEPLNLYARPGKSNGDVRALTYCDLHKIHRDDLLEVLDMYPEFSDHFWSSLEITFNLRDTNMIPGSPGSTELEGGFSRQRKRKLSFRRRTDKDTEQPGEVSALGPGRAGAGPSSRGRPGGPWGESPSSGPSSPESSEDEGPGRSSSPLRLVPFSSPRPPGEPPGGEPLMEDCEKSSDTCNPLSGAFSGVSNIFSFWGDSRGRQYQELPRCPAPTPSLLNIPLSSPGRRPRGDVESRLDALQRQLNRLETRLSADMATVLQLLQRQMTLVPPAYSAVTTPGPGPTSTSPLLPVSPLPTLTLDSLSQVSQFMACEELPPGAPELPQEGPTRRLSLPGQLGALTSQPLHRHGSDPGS
Cytochrome P450 2D6 (Homo sapiens), sequence (P10635 whole entry, looked up): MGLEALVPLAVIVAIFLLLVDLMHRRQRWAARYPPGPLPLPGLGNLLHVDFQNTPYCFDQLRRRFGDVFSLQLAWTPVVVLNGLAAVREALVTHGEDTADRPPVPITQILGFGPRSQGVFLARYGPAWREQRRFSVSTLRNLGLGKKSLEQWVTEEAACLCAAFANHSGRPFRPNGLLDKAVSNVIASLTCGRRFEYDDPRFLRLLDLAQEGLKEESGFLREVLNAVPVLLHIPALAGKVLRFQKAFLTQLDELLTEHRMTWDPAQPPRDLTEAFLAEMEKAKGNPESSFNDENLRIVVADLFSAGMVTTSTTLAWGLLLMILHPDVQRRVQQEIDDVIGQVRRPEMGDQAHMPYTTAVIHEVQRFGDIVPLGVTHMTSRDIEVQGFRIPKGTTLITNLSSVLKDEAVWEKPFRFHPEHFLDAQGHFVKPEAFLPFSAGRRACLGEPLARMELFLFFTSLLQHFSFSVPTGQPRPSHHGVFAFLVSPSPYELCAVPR
Cytochrome P450 2C9 (Homo sapiens), sequence (P11712 whole entry, looked up): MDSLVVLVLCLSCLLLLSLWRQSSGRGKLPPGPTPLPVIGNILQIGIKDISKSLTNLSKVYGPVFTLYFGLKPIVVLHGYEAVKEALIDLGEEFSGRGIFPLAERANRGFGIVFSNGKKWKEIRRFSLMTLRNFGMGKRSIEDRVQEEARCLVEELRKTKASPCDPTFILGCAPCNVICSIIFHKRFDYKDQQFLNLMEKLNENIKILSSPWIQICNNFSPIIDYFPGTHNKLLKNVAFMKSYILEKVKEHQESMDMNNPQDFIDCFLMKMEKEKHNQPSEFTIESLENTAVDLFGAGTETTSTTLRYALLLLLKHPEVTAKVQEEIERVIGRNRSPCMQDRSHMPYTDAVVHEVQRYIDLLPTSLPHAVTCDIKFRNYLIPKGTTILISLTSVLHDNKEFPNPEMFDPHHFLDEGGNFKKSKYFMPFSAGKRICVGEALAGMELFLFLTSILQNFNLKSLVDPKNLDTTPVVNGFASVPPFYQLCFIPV
Cytochrome P450 1A2 (Homo sapiens), sequence (P05177 whole entry, looked up): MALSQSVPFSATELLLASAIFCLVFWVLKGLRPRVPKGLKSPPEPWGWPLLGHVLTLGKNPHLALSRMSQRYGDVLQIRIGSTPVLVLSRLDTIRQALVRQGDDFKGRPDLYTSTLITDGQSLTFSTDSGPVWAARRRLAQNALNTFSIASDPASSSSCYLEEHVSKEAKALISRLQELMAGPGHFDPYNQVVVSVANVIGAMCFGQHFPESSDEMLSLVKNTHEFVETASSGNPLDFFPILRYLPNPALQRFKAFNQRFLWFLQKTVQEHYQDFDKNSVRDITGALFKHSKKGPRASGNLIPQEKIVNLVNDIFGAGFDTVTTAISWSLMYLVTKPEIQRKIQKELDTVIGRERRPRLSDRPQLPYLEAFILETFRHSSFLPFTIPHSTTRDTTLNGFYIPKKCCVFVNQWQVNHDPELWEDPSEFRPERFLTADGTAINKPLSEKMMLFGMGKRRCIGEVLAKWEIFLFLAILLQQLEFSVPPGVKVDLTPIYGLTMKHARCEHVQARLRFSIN
Cytochrome P450 3A4 (Homo sapiens), sequence (P08684 whole entry, looked up): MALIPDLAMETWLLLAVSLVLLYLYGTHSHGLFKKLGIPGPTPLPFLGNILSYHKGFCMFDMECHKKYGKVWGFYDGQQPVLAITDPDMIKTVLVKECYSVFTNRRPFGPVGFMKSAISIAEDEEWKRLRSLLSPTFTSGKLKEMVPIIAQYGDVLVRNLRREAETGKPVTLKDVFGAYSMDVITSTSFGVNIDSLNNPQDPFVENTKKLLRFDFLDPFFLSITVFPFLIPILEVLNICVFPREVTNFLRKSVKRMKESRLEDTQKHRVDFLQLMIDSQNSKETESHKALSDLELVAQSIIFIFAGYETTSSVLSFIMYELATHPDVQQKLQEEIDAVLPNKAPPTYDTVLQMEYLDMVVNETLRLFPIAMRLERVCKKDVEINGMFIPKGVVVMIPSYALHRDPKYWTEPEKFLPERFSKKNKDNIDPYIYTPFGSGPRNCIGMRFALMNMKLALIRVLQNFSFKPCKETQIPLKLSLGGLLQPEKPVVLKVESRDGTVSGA
Acetylcholinesterase (Homo sapiens), sequence (P22303 whole entry, looked up): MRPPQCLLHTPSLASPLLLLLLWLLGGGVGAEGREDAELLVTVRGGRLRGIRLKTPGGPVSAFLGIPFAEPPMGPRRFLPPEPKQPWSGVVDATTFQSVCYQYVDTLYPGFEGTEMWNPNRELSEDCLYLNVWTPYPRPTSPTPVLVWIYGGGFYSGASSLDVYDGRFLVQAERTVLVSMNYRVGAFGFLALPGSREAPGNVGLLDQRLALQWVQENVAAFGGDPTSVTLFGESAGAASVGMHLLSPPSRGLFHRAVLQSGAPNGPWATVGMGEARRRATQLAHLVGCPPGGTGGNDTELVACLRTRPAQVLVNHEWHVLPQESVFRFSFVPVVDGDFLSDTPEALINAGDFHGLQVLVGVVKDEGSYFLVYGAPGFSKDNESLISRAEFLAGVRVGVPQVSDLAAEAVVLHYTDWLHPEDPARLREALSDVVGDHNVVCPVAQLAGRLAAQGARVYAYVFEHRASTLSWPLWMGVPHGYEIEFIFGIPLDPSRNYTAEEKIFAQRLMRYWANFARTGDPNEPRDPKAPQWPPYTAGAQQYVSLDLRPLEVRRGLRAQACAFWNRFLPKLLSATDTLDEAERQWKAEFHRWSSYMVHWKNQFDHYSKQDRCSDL
Cytochrome P450 2C19 (Homo sapiens), sequence (P33261 whole entry, looked up): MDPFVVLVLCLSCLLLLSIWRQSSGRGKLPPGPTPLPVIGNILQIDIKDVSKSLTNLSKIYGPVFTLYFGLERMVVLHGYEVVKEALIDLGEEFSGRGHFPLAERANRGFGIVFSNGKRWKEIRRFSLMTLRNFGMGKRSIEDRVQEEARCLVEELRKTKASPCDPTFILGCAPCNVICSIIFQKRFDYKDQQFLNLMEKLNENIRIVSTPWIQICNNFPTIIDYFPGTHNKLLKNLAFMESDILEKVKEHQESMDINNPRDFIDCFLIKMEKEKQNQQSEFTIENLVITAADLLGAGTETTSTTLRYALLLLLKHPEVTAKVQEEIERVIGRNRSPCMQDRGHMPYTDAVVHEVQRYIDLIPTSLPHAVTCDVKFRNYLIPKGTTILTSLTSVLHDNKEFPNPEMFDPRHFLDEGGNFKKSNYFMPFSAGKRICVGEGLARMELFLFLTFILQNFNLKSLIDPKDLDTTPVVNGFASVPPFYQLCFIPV

Row | SMILES | Potency [1] | Potency [2] | Potency [3] | Potency [4] | Potency [5] | Potency [6] | Potency [7] | Potency [8] | Potency [9]
1 | O=P(OCC(Br)CBr)(OCC(Br)CBr)OCC(Br)CBr (stereo not given) | inactive | inactive | inactive | 20.3 µM (active) and 26.8 µM (active) | 3.6 µM (active) and 4.25 µM (active) | 16.1 µM (active) and 16.9 µM (active) | 7.19 µM (active) and 9.52 µM (active) | 12.5 µM (active) and 18.5 µM (active) | 2.55 µM (active) and 7.56 µM (active)
2 | COc1cc(CC(C)N)c(OC)cc1Br (stereo not given) | inactive | inactive | inactive | 26 µM (active) | inactive | inactive | 5.2 µM (active) | inactive | –
3 | Clc1ccccc1 | inactive | inactive | inactive | inactive | inactive | inactive | inactive | inactive | inactive
4 | CC(C)(C)NCC(O)c1ccccc1Cl (stereo not given) | inactive | inactive | inactive | 9.77 µM (active) | inactive | inactive | inactive | inactive | inactive
5 | CC(C)C1(C)N=C(c2ncccc2C(=O)O)NC1=O (stereo not given) | inactive | inactive | inactive | inactive | inactive | inactive | inactive | inactive | inactive
6 | Cc1ccccc1 | inactive | inactive | inactive | inactive | inactive | inactive | inactive | inactive | inactive
7 | O=C(Cc1ccccc1)OCCc1ccccc1 | inactive | inactive | inactive | inactive | 2.52 µM (active) | 20 µM (active) | 10 µM (active) | inactive | inactive
8 | C=CCc1ccc(OC(=O)Cc2ccccc2)c(OC)c1 | inactive | inactive | inactive | 35.6 µM (active) | 22.4 µM (active) | 12.6 µM (active) | 35.6 µM (active) | inactive | 11.2 µM (active)
9 | CC(C)[C@@H](C(=O)O[C@@H](C#N)c1cccc(Oc2ccccc2)c1)c1ccc(Cl)cc1 | inactive | inactive | inactive | 32.2 µM (active) and inactive | 9.07 µM (active) and 31.7 µM (active) | 7.21 µM (active) and 12.6 µM (active) | inactive | inactive | inactive
10 | O=C(CCl)CCl | inactive | inactive | inactive | inactive | inactive | inactive | inactive | inactive | inactive
11 | O=[N+]([O-])O[C@H]1CO[C@H]2[C@@H]1OC[C@H]2O[N+](=O)[O-] | inactive | inactive | inactive | inactive | inactive | inactive | inactive | inactive | inactive
12 | O=C(O)C(F)(F)C(F)(F)C(F)(F)C(F)(F)C(F)(F)C(F)(F)C(F)(F)C(F)(F)F | inactive | inactive | inactive | inactive | 71 µM (active) | 1.78 µM (active) | inactive | inactive | inactive
13 | O=C(O)COc1cc(Cl)c(Cl)cc1Cl | inactive | inactive | inactive | inactive | inactive | 63.4 µM (active) and 39.9 µM (active) | inactive | inactive | inactive
14 | CCCCC(CC)CO[N+](=O)[O-] (stereo not given) | inactive | inactive | inactive | inactive | inactive | inactive | inactive | inactive | inactive
15 | OCCCl | inactive | inactive | inactive | inactive | inactive | inactive | inactive | inactive | inactive
16 | CCc1cnc(C2=NC(C)(C(C)C)C(=O)N2)c(C(=O)O)c1 (stereo not given) | inactive | inactive | inactive | inactive | inactive | inactive | inactive | inactive | inactive
17 | CC(Cc1ccccc1)NCc1ccccc1Cl (stereo not given) | inactive | inactive | inactive | 0.174 µM (active) | 1.38 µM (active) | inactive | 15.5 µM (active) | inactive | –
18 | CCOP(=O)(SC(C)CC)N1CCSC1=O (stereo not given) | inactive | inactive | inactive | inactive | 79.6 µM (active) | 63.3 µM (active) | 35.6 µM (active) | inactive | –
19 | O=C(Cc1ccccc1)c1ccccc1 | inactive | inactive | inactive | 22.4 µM (active) | 11.2 µM (active) | inactive | 12.6 µM (active) | inactive | inactive
20 | CCCCCCCCCCCC[N+](C)(C)CCOc1ccccc1 | 63.3 µM (active) | 35.6 µM (active) | inactive | 3.56 µM (active) and 4.36 µM (active) | 56.4 µM (active) | 63.3 µM (active) | 79.7 µM (active) and inactive | 776 nM (active) and 1.34 µM (active) | inactive
21 | CC1(C)CC(=O)CC(C)(C)N1[O] | inactive | inactive | inactive | inactive | inactive | inactive | inactive | inactive | inactive
22 | OC[P+](CO)(CO)CO | inactive | inactive | inactive | inactive | inactive | inactive | inactive | inactive | inactive
